Among the data in PubChem BioAssay (NCATS) are viability and Potency values, retold here.

SMILES strings stand for the structures. Inconclusive results are not listed. A number with no mark means an inactive call. Calls of active or inactive are those of the source. Calls come from the whole dose curve; as a rule, active = well fitted curve in the direction sought with a large enough effect; inconclusive = small, poorly fitted or top-dose-only effect, or another doubt; inactive = no such curve, though single readings can be large; an effect the other way counts as inactive or inconclusive.

The nature of experiment [1]: BET inhibitor-based combinations targeting novel dependencies in MECOM-rearranged (r) AML: SET-2 cell line (AID 2202231).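 For viability: plate controls were DMSO treated cells for no effect and wells without cells for full effect.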 Note: nearly all actives have a fitted effect of over 35% in size. The conditions noted are these: SET-2 AML cells viability, CellTiter-Glo luminescence, 48 h; viability: stronger effect = lower value, concentration not given here. A digest of the protocol: (§1)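 Here, 11-point titrations of each agent were applied to 500 seeded cells and incubated 48 hr; CellTiter-Glo signal, scaled against DMSO and empty wells, was integrated as AUC, then Z-scored within the individual line.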
For orientation: ATP-based viability assays read luminescence as a measure of living cells.

Experiment [2] has as its target Aldehyde dehydrogenase 1A1 (Homo sapiens) (UniProt P00352). The experiment can be described thus: qHTS for Inhibitors of the Aldehyde Dehydrogenase Family (ALDH1A1) Confirmatory screens (AID 2061316). Note: nearly all actives have a fitted effect of over 65% in size. The following applies: ALDH inhibition qHTS; series mostly up to 47.3 µM. For orientation: qHTS replaces the single test concentration by a dilution series.
Experiment [3] can be described thus: BET inhibitor-based combinations targeting novel dependencies in MECOM-rearranged (r) AML: OCI-AML3 cell line (AID 2202232). Note: nearly all actives have a fitted effect of over 35% in size. The following applies: CellTiter-Glo luminescence, 48 h; Potency: OCI-AML3 viability; series mostly up to 46 µM. A digest of the protocol:
as §1

The nature of experiment [4]: BET inhibitor-based combinations targeting novel dependencies in MECOM-rearranged (r) AML: MV-4-11 cell line (AID 2202233). Note: nearly all actives have a fitted effect of over 45% in size. The following applies: MV-4-11 AML viability, CellTiter-Glo luminescence, 48 h; series mostly up to 46 µM. A digest of the protocol: (§2)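 Normalized to DMSO and empty-well controls, the luminescence data from CellTiter-Glo after 48 hr drug exposure were fitted across 11 concentrations. Reported metrics are area under the dose-response curve and its Z-transformed form.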

Experiment [5] can be described thus: BET inhibitor-based combinations targeting novel dependencies in MECOM-rearranged (r) AML: HNT-34 cell line (AID 2202234). Note: nearly all actives have a fitted effect of over 35% in size. The following applies: HNT-34 AML viability, CellTiter-Glo luminescence, 48 h; series mostly up to 46 µM. A digest of the protocol:
as §2

Experiment [6] in a line: BET inhibitor-based combinations targeting novel dependencies in MECOM-rearranged (r) AML: UCSD-AML1 cell line (AID 2202235). Note: nearly all actives have a fitted effect of over 40% in size. The conditions noted are these: UCSD-AML1 AML cells viability, CellTiter-Glo, 48 h; series mostly up to 46 µM. A digest of the protocol: as §2
Experiment [7] can be described thus: BET inhibitor-based combinations targeting novel dependencies in MECOM-rearranged (r) AML: AML-191 cell line (AID 2202236; note: nearly all actives have a fitted effect of over 35% in size). The following applies: AML-191 viability, CellTiter-Glo luminescence, 48 h; series mostly up to 46 µM. A digest of the protocol: as §1
Potency is the fitted concentration of half-maximal effect.

As a reminder, the viability is a per cent measure of how many cells are alive, often set against a control. Turning to `CC(C)Oc1ccc(-c2nc(-c3cccc4c3CC[C@@H]4NCCO)no2)cc1C#N`, the viability in experiment [1] is 97.4%.

Take `CC1=C2[N-][C@H]([C@H](CC(N)=O)[C@@]2(C)CCC(=O)NC[C@@H](C)OP(=O)([O-])O[C@H]2[C@@H](O)[C@@H](n3cnc4cc(C)c(C)cc43)O[C@@H]2CO)[C@]2(C)N=C(C(C)=C3N=C(C=C4N=C1[C@@H](CCC(N)=O)C4(C)C)[C@@H](CCC(N)=O)[C@]3(C)CC(N)=O)[C@@H](CCC(N)=O)[C@]2(C)CC(N)=O.O.[Co+2]`: the viability in experiment [1] is 95.1%.

`Cc1ccnc(N(C)C(=S)N2CCN(c3cccc(C(F)(F)F)c3)CC2)c1`: the Potency in experiment [2] was 11.3 µM (active).

In the case of `CCOC(=O)C1=CCCCC1S(=O)(=O)Nc1ccc(F)cc1Cl` (stereo unspecified), the Potency in experiment [1] is 20.9 µM (active).

As to `CC[C@H](Nc1ncnc2nc[nH]c12)c1oc2ccccc2c(=O)c1-c1cccc(F)c1`, in experiment [1], the viability was 93.4%.

For the molecule `Cc1ccc(C(=O)N(CCCN)[C@@H](c2oc3cc(Cl)ccc3c(=O)c2Cc2ccccc2)C(C)C)cc1`, the Potency was 0.166 µM (active) in experiment [1]; 0.0263 µM (active) in experiment [3]; 0.0372 µM (active) in experiment [4]; 0.0132 µM (active) in experiment [5]; 0.0148 µM (active) in experiment [6]; 0.0468 µM (active) in experiment [7].

As for `COc1ccc2c(c1)CCc1sc(NC(=O)c3ccc(Br)cc3)nc1-2`, in experiment [2], the Potency is 10.2 µM (active).

`CNS(=O)(=O)Nc1nccc(Cc2c(C)c3ccc(Oc4ncccn4)cc3oc2=O)c1F`: the Potency in experiment [1] is 3.72 µM (active); in experiment [3] it was 0.0332 µM (active).

With `CC1Cc2ccccc2N1C(=O)Cc1nc(N2CCOCC2)cc(=O)[nH]1` (stereo unspecified), the viability in experiment [1] is 99.9%.

Take `Cn1cc(/C=C2\C(=O)Nc3cccnc32)c2ccccc21`: the viability in experiment [1] was 86.8%.
